Test results taken from the OligoGym collection.
Further: reference of the scale not given here.

What follows are sequences tested against GP6 (assay: pooled miR-30 sensor sort-seq; sequence = guide strand). Conditions: shRNA.
TTCGTTTGTGAATGAGACGGTC showed a sensor-assay potency score (higher = more potent) of 0.0865.
Sequence TTGTTTTCTAATGTGAAGGGAA has a sensor-assay potency score (higher = more potent) of -0.126.
With TTTTGAGACAAAGTCAGGCTTC the sensor-assay potency score (higher = more potent) was 0.424.
Sequence TTTGTTGGTAGAGATGAGGTTT has a sensor-assay potency score (higher = more potent) of -0.205.
Work on TAGCCCTGTACCATCTCTCGGG yielded a sensor-assay potency score (higher = more potent) of -0.328.
TAGCATCGGTAGGTTCCGCTGT was tested, and the sensor-assay potency score (higher = more potent) was -0.0169.
With TATTTTTTGAGACAAAGTCAGG the sensor-assay potency score (higher = more potent) was -1.21.
Work on ATTATTAGGATCACAGCCCCGA yielded a sensor-assay potency score (higher = more potent) of -0.0711.
For TTTTACACTAAGGAAAATGAAT, the sensor-assay potency score (higher = more potent) was -1.19.
TTGCACAGGCTGATCTTGTTTT showed a sensor-assay potency score (higher = more potent) of -0.638.

The sequences below were run against GPAA1 in the same assay as above. Conditions: shRNA.
In the case of TTCTGTTACCAGGAAGACGATA, the sensor-assay potency score (higher = more potent) is reported as -1.01.
In the case of TAGCTCAGCACGCACAACGGCG, the sensor-assay potency score (higher = more potent) is reported as -1.38.
Sequence TTTCCGGGAGAAACTCTGCGTG has a sensor-assay potency score (higher = more potent) of -0.575.
AAAACCAGCGCCAAGAACCAGG gave a sensor-assay potency score (higher = more potent) of -1.17.
In the case of TTCAGTGCCATCCAGCCCCTGT, the sensor-assay potency score (higher = more potent) is reported as -0.292.
